Active and inactive are the calls of the source.
Legend:
Albumin (Bos taurus) = Albumin (Bos taurus) (UniProt P02769); assay: compounds binding labelled BSA control protein – biochemical, small-molecule microarray, Alexa647 label, 635/667 nm fluorescence, artefact control for SMM control protein annotation, profiling panel (AID 1118); conditions: BSA-A647 binding, fluorescence 635 nm, higher = more signal;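 also: score merges 667 nm emission intensity and signal-to-noise per printed compound spot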
[1] = probe aXIP binding to arrayed compounds – biochemical, NeuroSMM set, 635/667 nm fluorescence, primary screen (AID 1119); conditions: small-molecule microarray, higher = more signal, called active from +8 up or from −8 down;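 also: probe is the protein aXip251-270 applied at 1 µg/mL to compound-printed slides; binding of probe to printed compounds measured as 667 nm fluorescence plus signal to noise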
[2] = probe aNOTCH3 binding on compound microarray – biochemical, small-molecule microarray, 635/667 nm fluorescence, primary screen (AID 1120); conditions: higher = more signal;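 also: probe is a biotin-tagged antibody raised against NOTCH3 rather than NOTCH3 protein; score merges spot fluorescence near 667 nm with spot signal to noise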
[3] = probe aNOTCH2 binding on compound microarray – biochemical, small-molecule microarray, 635/667 nm fluorescence, primary screen (AID 1121); conditions: higher = more signal;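 also: score merges feature fluorescence read at 667 nm with its signal to noise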
[4] = molecular target: Carbonic anhydrase 2 (Homo sapiens) (UniProt P00918); assay: compounds binding carbonic anhydrase 2 – biochemical, small-molecule microarray, Alexa647-labelled CAII, profiling panel (AID 1122); conditions: CAII-A647 binding fluorescence, higher = more signal
[5] = COS7 lysate on small-molecule microarray, probe aHis, 635 nm (AID 1123); conditions: COS7 cell lysate, fluorescence, higher = more signal;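 also: z-score combines 667nm fluorescence intensity with signal-to-noise per printed compound spot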
[6] = probe aLAP1 signal on lysate-treated microarray – cell lysate, small-molecule microarray, COS7 lysate, primary screen (AID 1124); conditions: probe aLAP1, fluorescence, higher = more signal;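 also: lysate comes from COS7 cells expressing LAP1 and is applied at 0.3 µg/mL; score merges spot fluorescence near 667 nm with signal-to-noise over triplicate slides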
Sam68 (KHDRBS1) = assay: compounds binding KHDRBS1 protein – biochemical, small-molecule microarray, 635 nm fluorescence, primary screen (AID 1125); conditions: higher = more signal;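 also: score merges 667 nm channel intensity with signal to noise over triplicate slides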
[7] = system: Chordin-like protein 2 (CHRDL2); assay: compounds binding chordin-like 2 – biochemical, small-molecule microarray, 635 nm fluorescence, primary screen (AID 1126); conditions: fluorescence 635 nm, higher = more signal;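 also: printed compound slides probed with Chrdl2 protein at 4 µg/mL for 1 h at 4 C; score merges 667 nm emission intensity with signal to noise over three replicate slides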
[8] = molecular target: Concanavalin-A (Canavalia ensiformis) (UniProt P02866); assay: compounds binding concanavalin A lectin – biochemical, small-molecule microarray, Alexa647 label, 635 nm, artefact control for SMM control protein annotation, primary screen (AID 1127); conditions: ConA-A647 binding fluorescence, higher = more signal;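 also: z combines 667 nm emission intensity with signal-to-noise across three replicate slides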
[9] = compounds binding Alexa647 anti-His antibody – biochemical, small-molecule microarray, 635 nm fluorescence, artefact control for SMM control protein annotation, primary screen (AID 1128); conditions: higher = more signal;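 also: score merges feature fluorescence with signal-to-noise for each printed compound spot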
[10] = system: Human papillomavirus type 1a E7 protein (residues 1-88); assay: HPV1a E7 small-molecule binders, primary screen, biochemical, small-molecule microarray, residues 1-88, 635 nm (AID 1129); conditions: small-molecule microarray binding, fluorescence 635 nm; higher = more signal
[11] = molecular target: Focal adhesion kinase 1 (Homo sapiens) (UniProt Q05397); assay: PTK2 protein binding on printed compound slides – biochemical, small-molecule microarray, 635/667 nm fluorescence, BSA, DTT, primary screen (AID 1130); conditions: 635 nm fluorescence, higher = more signal;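 also: composite of spot emission at 667 nm and signal to noise over triplicate slides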
[12] = system: Fibrinogen (Alexa647-labelled); assay: Alexa647-fibrinogen binding to printed small molecules – biochemical, small-molecule microarray, 635/667 nm fluorescence, artefact control for SMM control-protein annotation, profiling panel (AID 1131); conditions: fibrinogen-A647 binding fluorescence, higher = more signal;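 also: z-score merges 667 nm fluorescence with per-spot signal-to-noise over triplicate slides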
[13] = molecular target: Follistatin (Homo sapiens) (UniProt P19883); assay: FST protein binding to printed compounds – biochemical, small-molecule microarray, 635/667 nm fluorescence, primary screen (AID 1132); conditions: 635 nm fluorescence, higher = more signal
[14] = molecular target: Fibroblast growth factor 2 (Homo sapiens) (UniProt P09038); assay: basic fibroblast growth factor binding to printed compounds – biochemical, small-molecule microarray, 635/667 nm fluorescence, primary screen (AID 1133); conditions: FGF2, fluorescence 635/667, higher = more signal
[15] = JC-1 mitochondrial potential readout, lung cancer cells – cell-based, A549, JC-1 fluorescence, basal, 24 h, 100 nL, profiling panel (AID 1138); conditions: higher = more signal;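 also: A549 lung adenocarcinoma cells under basal conditions with no added stimulus; test concentration not given here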
Lefty1 = Lefty1 protein binding to printed compounds – biochemical, small-molecule microarray, 635/667 nm fluorescence, primary screen (AID 1139); conditions: fluorescence 635/667, higher = more signal
[16] = system: wheat germ agglutinin (Triticum aestivum), Alexa647-labelled; assay: Alexa647-WGA lectin binding to printed small molecules – biochemical, small-molecule microarray, 635/667 nm fluorescence, artefact control for SMM control-protein annotation, profiling panel (AID 1140); conditions: WGA-A647 binding, 635 nm fluorescence, higher = more signal;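 also: score merges 667 nm feature emission with signal to noise over triplicate slides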
[17] = molecular target: Luciferin 4-monooxygenase (Photinus pyralis) (UniProt P08659); assay: inhibition of purified Photinus pyralis luciferase – biochemical, luminescence, purified enzyme, 2006 set, primary screen (AID 1141); conditions: purified firefly luciferase, SteadyGlo luminescence, 30 min; higher = more signal, called active from +8 up or from −8 down;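 also: cell-free assay with purified firefly luciferase at 100 ng per well in PBS; test concentration not given here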
Sequence of Luciferin 4-monooxygenase (Photinus pyralis) (P08659 whole entry, looked up): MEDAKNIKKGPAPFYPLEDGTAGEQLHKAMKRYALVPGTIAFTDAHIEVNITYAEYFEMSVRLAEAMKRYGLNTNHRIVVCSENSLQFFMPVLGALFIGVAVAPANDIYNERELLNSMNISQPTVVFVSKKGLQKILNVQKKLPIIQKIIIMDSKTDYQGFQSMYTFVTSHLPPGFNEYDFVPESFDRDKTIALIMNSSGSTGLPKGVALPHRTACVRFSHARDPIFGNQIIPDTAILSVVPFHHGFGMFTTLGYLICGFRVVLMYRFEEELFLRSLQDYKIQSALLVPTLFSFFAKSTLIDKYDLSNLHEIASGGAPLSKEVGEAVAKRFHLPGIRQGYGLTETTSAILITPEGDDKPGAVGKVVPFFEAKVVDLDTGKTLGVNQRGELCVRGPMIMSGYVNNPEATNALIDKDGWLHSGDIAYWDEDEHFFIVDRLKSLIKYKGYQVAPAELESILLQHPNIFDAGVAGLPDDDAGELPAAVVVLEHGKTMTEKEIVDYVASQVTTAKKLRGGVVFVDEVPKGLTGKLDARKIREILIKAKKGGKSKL

Sequence of Follistatin (Homo sapiens) (P19883 whole entry, looked up): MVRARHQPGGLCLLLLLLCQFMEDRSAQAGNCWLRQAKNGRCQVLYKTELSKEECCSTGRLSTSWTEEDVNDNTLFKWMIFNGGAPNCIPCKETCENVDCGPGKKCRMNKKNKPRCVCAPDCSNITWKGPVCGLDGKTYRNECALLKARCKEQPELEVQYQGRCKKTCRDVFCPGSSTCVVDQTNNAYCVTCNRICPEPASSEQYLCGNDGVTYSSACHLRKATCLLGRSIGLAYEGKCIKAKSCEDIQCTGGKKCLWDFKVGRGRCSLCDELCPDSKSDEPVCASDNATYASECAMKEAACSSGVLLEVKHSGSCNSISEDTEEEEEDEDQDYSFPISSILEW
Sequence of Concanavalin-A (Canavalia ensiformis) (P02866 whole entry, looked up): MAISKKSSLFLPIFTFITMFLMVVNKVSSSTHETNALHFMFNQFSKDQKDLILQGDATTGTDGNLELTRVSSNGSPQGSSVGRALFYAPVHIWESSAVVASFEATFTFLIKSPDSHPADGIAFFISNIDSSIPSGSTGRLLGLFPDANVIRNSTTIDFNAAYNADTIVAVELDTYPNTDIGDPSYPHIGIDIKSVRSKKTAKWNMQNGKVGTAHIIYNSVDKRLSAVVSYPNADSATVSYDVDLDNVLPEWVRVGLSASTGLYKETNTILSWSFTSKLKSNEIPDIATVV
Sequence of Fibroblast growth factor 2 (Homo sapiens) (P09038 whole entry, looked up): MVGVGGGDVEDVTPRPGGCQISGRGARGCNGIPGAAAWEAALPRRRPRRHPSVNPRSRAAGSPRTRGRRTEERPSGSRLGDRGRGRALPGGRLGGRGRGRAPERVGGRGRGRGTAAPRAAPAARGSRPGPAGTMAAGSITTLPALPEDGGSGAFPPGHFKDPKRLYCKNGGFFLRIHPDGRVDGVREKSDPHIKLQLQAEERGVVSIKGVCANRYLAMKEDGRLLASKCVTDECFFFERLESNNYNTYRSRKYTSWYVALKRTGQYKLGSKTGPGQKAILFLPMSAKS
Sequence of Albumin (Bos taurus) (P02769 whole entry, looked up): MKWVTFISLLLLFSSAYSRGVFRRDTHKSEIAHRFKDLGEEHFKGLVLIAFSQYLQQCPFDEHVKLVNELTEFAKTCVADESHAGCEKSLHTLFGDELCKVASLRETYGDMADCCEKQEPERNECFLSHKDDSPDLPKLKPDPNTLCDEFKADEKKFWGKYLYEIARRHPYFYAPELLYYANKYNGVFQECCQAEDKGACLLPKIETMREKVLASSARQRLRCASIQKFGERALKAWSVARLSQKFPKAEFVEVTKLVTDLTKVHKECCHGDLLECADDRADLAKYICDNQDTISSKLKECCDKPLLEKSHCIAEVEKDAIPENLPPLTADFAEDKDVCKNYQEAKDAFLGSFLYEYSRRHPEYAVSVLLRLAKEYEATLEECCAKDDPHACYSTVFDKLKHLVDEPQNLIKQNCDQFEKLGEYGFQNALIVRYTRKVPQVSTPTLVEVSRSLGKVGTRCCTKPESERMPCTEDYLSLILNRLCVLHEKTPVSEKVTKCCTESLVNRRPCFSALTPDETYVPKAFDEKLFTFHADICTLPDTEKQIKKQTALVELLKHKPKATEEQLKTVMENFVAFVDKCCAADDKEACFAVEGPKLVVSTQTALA
Sequence of Focal adhesion kinase 1 (Homo sapiens) (Q05397 whole entry, looked up): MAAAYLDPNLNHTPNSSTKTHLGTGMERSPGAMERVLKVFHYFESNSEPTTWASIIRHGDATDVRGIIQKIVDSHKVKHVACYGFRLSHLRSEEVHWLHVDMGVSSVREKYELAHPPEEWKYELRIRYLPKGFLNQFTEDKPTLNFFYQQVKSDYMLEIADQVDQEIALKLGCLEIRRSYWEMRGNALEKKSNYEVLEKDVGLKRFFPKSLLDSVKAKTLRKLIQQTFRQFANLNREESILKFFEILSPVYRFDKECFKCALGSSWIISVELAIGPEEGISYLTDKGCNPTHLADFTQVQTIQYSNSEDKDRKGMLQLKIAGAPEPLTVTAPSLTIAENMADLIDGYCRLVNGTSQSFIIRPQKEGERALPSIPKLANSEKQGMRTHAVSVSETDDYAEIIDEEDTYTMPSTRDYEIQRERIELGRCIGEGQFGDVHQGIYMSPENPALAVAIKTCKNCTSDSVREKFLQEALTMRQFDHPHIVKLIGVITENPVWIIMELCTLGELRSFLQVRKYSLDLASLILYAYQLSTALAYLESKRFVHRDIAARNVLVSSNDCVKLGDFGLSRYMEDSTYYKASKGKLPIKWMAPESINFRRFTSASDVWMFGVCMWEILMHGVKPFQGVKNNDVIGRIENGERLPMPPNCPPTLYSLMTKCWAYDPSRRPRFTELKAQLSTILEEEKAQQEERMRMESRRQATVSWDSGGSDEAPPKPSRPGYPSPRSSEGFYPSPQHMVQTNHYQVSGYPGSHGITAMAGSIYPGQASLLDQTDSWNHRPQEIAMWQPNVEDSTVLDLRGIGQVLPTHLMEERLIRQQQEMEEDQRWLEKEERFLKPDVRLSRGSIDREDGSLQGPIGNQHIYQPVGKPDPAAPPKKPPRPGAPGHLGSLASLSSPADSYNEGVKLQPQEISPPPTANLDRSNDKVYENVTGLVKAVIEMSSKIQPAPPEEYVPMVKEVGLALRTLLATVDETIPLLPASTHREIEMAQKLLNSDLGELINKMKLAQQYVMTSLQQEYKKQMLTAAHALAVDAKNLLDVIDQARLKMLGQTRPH

| SMILES | composite z-score (Albumin (Bos taurus)) | composite Z-score [1] | composite z-score [2] | composite z-score [3] | composite z-score [4] | composite z-score [5] | composite z-score [6] | composite z-score (Sam68 (KHDRBS1)) | composite z-score [7] | composite z-score [8] | composite z-score [9] | composite z-score [10] | composite z-score [11] | composite z-score [12] | composite z-score [13] | composite z-score [14] | z-score [15] | composite z-score (Lefty1) | composite z-score [16] | z-score [17] |
| --- | --- | --- | --- | --- | --- | --- | --- | --- | --- | --- | --- | --- | --- | --- | --- | --- | --- | --- | --- | --- |
| CC[C@@H]1C=C(C(=O)O)[C@H](c2ccc(OC)cc2)N1S(=O)(=O)c1ccc(C)cc1 | 0.493 | 0.112 (inactive) | -0.061 | -0.173 | 0.852 | 2.55 | -0.388 | -0.815 | -0.377 | -0.0828 | -0.0418 | 0.521 | 0.359 | -0.342 | -0.055 | -0.477 | 0.0749 | 0.112 | 0.164 | 1.04 (inactive) |
| COC(=O)[C@@]1(Cc2ccc(F)cc2)[C@H]2c3cc(C(=O)N4CCCC4)n(Cc4cc(F)cc5c4OCOC5)c3C[C@H]2CN1C(=O)c1ccccc1 | 0.892 | 0.364 (inactive) | 0.0925 | 0.0266 | -0.0414 | -0.203 | -0.669 | -0.349 | -0.631 | 1.07 | 1.93 | -0.0867 | -0.225 | 0.947 | 0.906 | -0.796 | 1.8 | 0.348 | 0.755 | 2.74 (inactive) |
| C=CCC(OC(C)=O)[C@@H]1[C@@H](N(Cc2ccc(-c3ccccc3)cc2)C(=O)c2cccc3ccccc23)c2cc(OCCCO)ccc2N1C(=O)Cc1ccc(OC)cc1 (stereo not given in full) | -0.276 | -0.064 (inactive) | 0.222 | 0.0092 | -0.208 | -0.212 | -0.338 | -0.205 | 0.475 | -0.0975 | 0.118 | -0.0598 | -0.109 | 0.698 | 0.921 | 0.285 | 0.508 | 0.0844 | 0.175 | 0.706 (inactive) |
| N#Cc1ccc(NN2C(C(O)C3CC=CCC3)C=CC3C(=O)N(c4ccccc4)C(=O)C32)cc1 (stereo not given) | 1.03 | -0.098 (inactive) | 0.106 | -0.0037 | 0.486 | 3.13 | 0.452 | 1.32 | 0.0572 | 1.14 | 0.118 | 1.28 | 0.534 | 1.02 | 0.46 | 1.05 | 0.0165 | 0.361 | 1.36 | -0.852 (inactive) |
| COCCCNC(=O)[C@@H]1c2ccccc2C(=O)N(Cc2ccc(OC(F)(F)F)cc2)[C@H]1c1ccc(CO)cc1 | 0.348 | -0.274 (inactive) | -0.0074 | -0.174 | 0.529 | 1.22 | 1.28 | 0.859 | 0.286 | 0.874 | 1.54 | 1.11 | 1.79 | 0.654 | 1.14 | 0.722 | 2.03 | 0.541 | 0.316 | -0.0459 (inactive) |
| C=C(CCCC)C(=O)CC[C@@H](OC(=O)c1ccccc1-c1ccccc1C(=O)O)c1ccccc1OCCO | 0.269 | -0.136 (inactive) | -0.207 | -0.14 | 0.626 | -0.467 | 0.712 | 0.523 | 0.492 | 1.05 | 0.397 | 0.421 | -0.104 | 0.017 | 1.02 | 0.906 | 0.916 | 1.2 | -0.191 | -1.31 (inactive) |
| CC1CC/C=C\[C@H]2OC34C=CCN(c5ccc(Cl)cc5)C(=O)[C@H]3N(CCCCCCO)C(=O)[C@]4(C)C2C(=O)O1 (stereo not given in full) | -0.685 | 0.0185 (inactive) | -0.314 | 0.309 | 0.3 | 0.383 | -0.17 | -0.552 | -0.742 | -0.241 | 0.867 | -0.629 | -0.487 | -0.87 | -0.518 | -0.662 | 1 | -0.629 | -0.988 | -1.55 (inactive) |
| CCOc1cc(C(O)C2C=CC3C(=O)N(c4ccccc4)C(=O)C3N2Nc2ccccc2F)ccc1O (stereo not given) | 0.799 | -0.209 (inactive) | 0.533 | 0.433 | 0.826 | 2.75 | 0.0411 | 0.339 | 0.0988 | 0.666 | 0.532 | 0.316 | -0.0063 | -0.428 | 0.106 | -0.107 | -0.638 | -0.541 | 0.886 | -1.38 (inactive) |
| CCCC[C@H]1OB(O)C[C@H]2C1=C(COc1ccccc1)C[C@H]1C(=O)C=CC(=O)[C@H]12 | -0.339 | 0.229 (inactive) | -0.0333 | -0.0942 | -0.173 | -0.145 | -0.317 | 0.564 | 0.647 | 0.315 | 0.219 | 0.398 | 0.628 | 0.951 | 1.06 | 0.696 | 1.04 | 1 | 0.22 | -2.36 (inactive) |
| [N-]=[N+]=NCc1ccccc1[C@@H]1OC(c2ccc(OCCCO)cc2)=N[C@]1(Cc1ccccc1N=[N+]=[N-])C(=O)O | 1 | -0.164 (inactive) | 0.663 | 0.481 | 0.566 | 2.4 | 0.262 | 1.31 | -0.126 | 1.13 | 3.38 | 1.23 | 0.334 | 1.04 | 1.1 | 0.626 | -0.652 | -0.132 | 1.21 | -5.68 (inactive) |
| CCCN1C(=O)[C@@]2(c3ccc([N+](=O)[O-])cc3)CC(=O)N(CC34CC5CC(CC(C5)C3)C4)[C@@H]2c2ccc(CO)cc21 | 0.391 | -0.316 (inactive) | 0.056 | -0.199 | 0.302 | 0.634 | -0.193 | -0.83 | -0.229 | 0.0674 | -0.0371 | -1.01 | 0.195 | -0.171 | 1.23 | 1.12 | -0.284 | -0.0689 | -0.0176 | -0.366 (inactive) |

Source: PubChem BioAssay
